Reference: PubChem BioAssay (NCATS)
Records with an inconclusive call do not appear. For some assays here: Potency and affinity values are given separately. Calls of active or inactive are those of the source. Unless noted, how the calls were made is not given here. Peptide text beside a SMILES is read from it.

Assays:
[1] = Ebola virus entry assay, green fluorescence channel
[2] = Ebola virus entry assay, blue channel fluorescence
[3] = Ebola virus entry assay, ratio channel
[4] = Ebola virus entry assay, green channel fluorescence
[5] = Ebola virus entry assay, reporter ratio channel; Channel type: primary
[6] = Ebola virus entry assay, blue channel (ratio component)
[7] = qHTS assay for measurement of the activity of small molecule inhibitors on Zika virus induced Caspase-3 activity in human iPSC derived neural progenitor cells (hNPCs) (AID 1224857; active means well fitted inhibition curve with a large enough effect; further: % of control where 0% means no effect; nearly all actives have a fitted effect of over 65% in size); conditions: hNPCs ZIKV-induced caspase-3/7, Caspase-Glo luminescence, 6 h; series mostly up to 45.7 µM
Summary of the method: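 Quantitative HTS format: human iPSC neural progenitors, 1 h compound pretreatment, ZIKV 2 FFU/cell for 6 h at 37 C. Percent inhibition derived from luminescent caspase-3/7 signal between uninfected and infected controls.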
Wherever efficacy is given: 0% is about no effect.

O=C1Cc2cc(Cl)ccc2N1
inactive: efficacy [1] -20.6% | outcome [2] | outcome [3] | outcome [4] | outcome [5] | outcome [6]

O=c1[nH]cnc2c1ncn2[C@@H]1O[C@H](CO)[C@@H](O)[C@H]1O
inactive: efficacy [1] -42.8% | outcome [2] | outcome [3] | outcome [4] | outcome [5] | outcome [6]

O=C(O)CN(CCOCCOCCN(CC(=O)O)CC(=O)O)CC(=O)O
inactive: efficacy [1] 19.2% | outcome [2] | outcome [3] | outcome [4] | outcome [5] | outcome [6]

C[N+]12CCC(CC1)C(OC(=O)C(O)(c1ccccc1)c1ccccc1)C2 (stereo not drawn)
inactive: efficacy [1] 11.2% | outcome [2] | outcome [3] | outcome [4] | outcome [5] | outcome [6]

CCC(=O)c1ccc(O)cc1
inactive: efficacy [1] -30% | outcome [2] | outcome [3] | outcome [4] | outcome [5] | outcome [6]

Cc1[nH]c(C)c(Cl)c(=O)c1Cl
inactive: efficacy [1] 22.5% | outcome [2] | outcome [3] | outcome [4] | outcome [5] | outcome [6]

C/C=C/c1ccc(O)c(OC)c1
inactive: efficacy [1] 19% | outcome [2] | outcome [3] | outcome [4] | outcome [5] | outcome [6]

CCOC(=O)n1ccn(C)c1=S
inactive: efficacy [1] -11.5% | outcome [2] | outcome [3] | outcome [4] | outcome [5] | outcome [6]

CCCOC(=O)c1ccc(N)cc1
inactive: efficacy [1] 7.92% | outcome [2] | outcome [3] | outcome [4] | outcome [5] | outcome [6]

CC[N+](CC)(CC(=O)Nc1c(C)cccc1C)Cc1ccccc1
inactive: efficacy [1] -14.7% | outcome [2] | outcome [3] | outcome [4] | outcome [5] | outcome [6]

CCCc1ncc(C[n+]2ccccc2C)c(N)n1
inactive: efficacy [1] -20.5% | outcome [2] | outcome [3] | outcome [4] | outcome [5] | outcome [6]

CN1CC(=O)N2[C@H](c3ccc4c(c3)OCO4)c3[nH]c4ccccc4c3C[C@@H]2C1=O
inactive: efficacy [1] 22.3% | outcome [2] | outcome [3] | outcome [4] | outcome [5] | outcome [6]

CC(=O)OCC(=O)Nc1cc(C#N)cc(NC(=O)COC(C)=O)c1Cl
inactive: efficacy [1] 24.6% | outcome [2] | outcome [3] | outcome [4] | outcome [5] | outcome [6]

CCCCCCCCCCCCCCC[C@H](O)[C@@H](N)CO
inactive: efficacy [1] 25.9% | outcome [2] | outcome [3] | outcome [4] | outcome [5] | outcome [6]

O=C(CCCCC(=O)Nc1c(I)cc(I)c(C(=O)O)c1I)Nc1c(I)cc(I)c(C(=O)O)c1I
inactive: efficacy [1] 11.5% | outcome [2] | outcome [3] | outcome [4] | outcome [5] | outcome [6]

CCCc1ncc(C(=O)O)s1
inactive: efficacy [1] -25.8% | outcome [2] | outcome [3] | outcome [4] | outcome [5] | outcome [6]

COc1ccc(CCC(C)=O)cc1
inactive: efficacy [1] 11.4% | outcome [2] | outcome [3] | outcome [4] | outcome [5] | outcome [6]

CCOC(=O)C(C)(C)Oc1ccc(Cl)cc1
inactive: efficacy [1] 22.6% | outcome [2] | outcome [3] | outcome [4] | outcome [5] | outcome [6]

CCOC(=O)c1ccc(NC(=O)CN2CCCCC2)cc1
inactive: efficacy [1] -17.3% | outcome [2] | outcome [3] | outcome [4] | outcome [5] | outcome [6]

Cc1ncc2n1-c1ccc(Cl)cc1C(c1ccccc1F)=NC2
inactive: efficacy [1] -12% | outcome [2] | outcome [3] | outcome [4] | outcome [5] | outcome [6]

CN1[C@@H]2CC[C@H]1CC(NC(=O)n1c(=O)[nH]c3ccccc31)C2 (stereo partly drawn)
inactive: efficacy [1] -15.6% | outcome [2] | outcome [3] | outcome [4] | outcome [5] | outcome [6]

Cn1c(=O)c2c(ncn2C)n(C)c1=O
inactive: efficacy [1] -24.5% | outcome [2] | outcome [3] | outcome [4] | outcome [5] | outcome [6]

c1ccc(CC2=NCCN2)cc1
inactive: efficacy [1] -17.9% | outcome [2] | outcome [3] | outcome [4] | outcome [5] | outcome [6]

CCC1NC(=O)c2cc(S(N)(=O)=O)c(Cl)cc2N1 (stereo not drawn)
inactive: efficacy [1] -10.3% | outcome [2] | outcome [3] | outcome [4] | outcome [5] | outcome [6]

CCOc1ccc(NC(C)=O)cc1
inactive: efficacy [1] -22.6% | outcome [2] | outcome [3] | outcome [4] | outcome [5] | outcome [6]

O=[N+]([O-])c1nccn1CO[C@@H](CO)[C@H](O)CO
inactive: efficacy [1] -11.8% | outcome [2] | outcome [3] | outcome [4] | outcome [5] | outcome [6]

CC(=O)N1CCN(c2ccc(O)cc2)CC1
inactive: efficacy [1] 19.8% | outcome [2] | outcome [3] | outcome [4] | outcome [5] | outcome [6]

C[C@H]1COc2c(C3(N)CC3)c(F)cc3c(=O)c(C(=O)O)cn1c23
inactive: efficacy [1] 9.63% | outcome [2] | outcome [3] | outcome [4] | outcome [5] | outcome [6]

CCCCCN(CCCCC)C(=O)C(CCC(=O)O)NC(=O)c1ccc(Cl)c(Cl)c1 (stereo not drawn)
inactive: efficacy [1] 12.6% | outcome [2] | outcome [3] | outcome [4] | outcome [5] | outcome [6]

Cc1ccc(S(=O)(=O)NC(=O)NC2CCCC2)cc1
inactive: efficacy [1] -11.6% | outcome [2] | outcome [3] | outcome [4] | outcome [5] | outcome [6]

COc1ccc(CN(CCN(C)C)c2ncccn2)cc1
inactive: efficacy [1] -18% | outcome [2] | outcome [3] | outcome [4] | outcome [5] | outcome [6]

O=C(O)CP(=O)(O)O
inactive: efficacy [1] -15.3% | outcome [2] | outcome [3] | outcome [4] | outcome [5] | outcome [6]

CCCCCCCCCCCCOS(=O)(=O)O
inactive: efficacy [1] -26.4% | outcome [2] | outcome [3] | outcome [4] | outcome [5] | outcome [6]

CCCCC1(COC(=O)CCC(=O)O)C(=O)N(c2ccccc2)N(c2ccccc2)C1=O
inactive: efficacy [1] -12.3% | outcome [2] | outcome [3] | outcome [4] | outcome [5] | outcome [6]

Cn1cc(C(=O)[C@@H]2CCc3nc[nH]c3C2)c2ccccc21
inactive: efficacy [1] 15.9% | outcome [2] | outcome [3] | outcome [4] | outcome [6]
active: AC50 [5] 39.8 µM

O=C(NCCCN1CCOCC1)c1ccc(Cl)cc1
inactive: efficacy [1] -12.2% | outcome [2] | outcome [3] | outcome [4] | outcome [5] | outcome [6]

CCC(=O)Oc1ccc2c(c1)CC[C@@H]1[C@@H]2CC[C@@]2(C)[C@H]1C[C@@H](OC(=O)CC)[C@@H]2OC(=O)CC
inactive: efficacy [1] -23.4% | outcome [2] | outcome [3] | outcome [4] | outcome [5] | outcome [6]

O=C1CC2(CCCC2)CC(=O)N1CCCCN1CCN(c2ncccn2)CC1
inactive: efficacy [1] 11.1% | outcome [2] | outcome [4] | outcome [6]
active: AC50 [3] 22.4 µM | AC50 [5] 22.4 µM

O=S(=O)(O)NC1CCCCC1
inactive: efficacy [1] 14.2% | outcome [2] | outcome [3] | outcome [4] | outcome [5] | outcome [6]

CCCc1nc(C)c2c(=O)[nH]c(-c3cc(S(=O)(=O)N4CCN(CC)CC4)ccc3OCC)nn12
inactive: efficacy [1] 25.4% | outcome [2] | outcome [3] | outcome [4] | outcome [5] | outcome [6]

C#Cc1ccc(-c2ccccc2F)cc1
inactive: efficacy [1] 15.3% | outcome [2] | outcome [3] | outcome [4] | outcome [5] | outcome [6]

O=C(O)CCc1nc(-c2ccccc2)c(-c2ccccc2)o1
inactive: efficacy [1] 18.2% | outcome [2] | outcome [3] | outcome [4] | outcome [5] | outcome [6]

CCOC(=O)c1ccc(C#Cc2ccc3c(c2)C(C)(C)CCS3)nc1
inactive: efficacy [1] 24% | outcome [2] | outcome [3] | outcome [4] | outcome [5] | outcome [6]

NS(=O)(=O)c1cc(C(=O)O)c(NCc2ccco2)cc1Cl
inactive: efficacy [1] -30.8% | outcome [2] | outcome [3] | outcome [4] | outcome [5] | outcome [6]

OC[C@]1(O)OC[C@@H](O)[C@H](O)[C@@H]1O
inactive: efficacy [1] -31% | outcome [2] | outcome [3] | outcome [4] | outcome [5] | outcome [6]

CC1(C)CO[C@@H](CC(=O)O)CN1
inactive: efficacy [1] -12.4% | outcome [2] | outcome [3] | outcome [4] | outcome [5] | outcome [6]

COC(=O)C1=C(C)NC(COC(N)=O)=C(C(=O)OC(C)C)C1c1cccc(Cl)c1Cl (stereo not drawn)
active: AC50 [3] 22.4 µM | AC50 [5] 22.4 µM
inactive: efficacy [1] 27.1% | outcome [2] | outcome [4] | outcome [6]

NC(N)=NCCC[C@H](N)C(=O)O
inactive: efficacy [1] -16.3% | outcome [2] | outcome [3] | outcome [4] | outcome [5] | outcome [6]

NC(CSCC(=O)O)C(=O)O (stereo not drawn)
inactive: efficacy [1] -16% | outcome [2] | outcome [3] | outcome [4] | outcome [5] | outcome [6]

CCCCCC(N)=O
inactive: efficacy [1] 10.6% | outcome [2] | outcome [3] | outcome [4] | outcome [5] | outcome [6]

CC[N+](CC)(CC)CCOC(=O)C(C1CCCC1)C1CCCC1
inactive: efficacy [1] 39.4% | outcome [2] | outcome [3] | outcome [4] | outcome [5] | outcome [6]

Nc1ccncc1N
inactive: efficacy [1] -16.5% | outcome [2] | outcome [3] | outcome [4] | outcome [5] | outcome [6]

CCOCC(O)COc1ccc(NC(=O)CC[S+](C)C)cc1 (stereo not drawn)
inactive: efficacy [1] -21.6% | outcome [2] | outcome [3] | outcome [4] | outcome [5] | outcome [6]

O=C(O)CCC(=O)OC[C@@H](NC(=O)C(Cl)Cl)[C@H](O)c1ccc([N+](=O)[O-])cc1
inactive: efficacy [1] 19.1% | outcome [2] | outcome [3] | outcome [4] | outcome [5] | outcome [6]

CCC(CC)(CC(=O)Nc1cccc(/C=C/c2nc(C3CCC3)cs2)c1)C(=O)O
inactive: efficacy [1] -22.5% | outcome [2] | outcome [3] | outcome [4] | outcome [5] | outcome [6]

CC(O)Cn1cnc2c1c(=O)n(C)c(=O)n2C (stereo not drawn)
inactive: efficacy [1] 6.04% | outcome [2] | outcome [3] | outcome [4] | outcome [5] | outcome [6]

CC(=O)N[C@@H](CO)C(=O)N[C@@H](CC(=O)O)C(=O)N[C@@H](CCCCN)C(=O)N1CCC[C@H]1C(=O)O (Ac-SDKP-OH)
inactive: efficacy [1] 17.5% | outcome [2] | outcome [3] | outcome [4] | outcome [5] | outcome [6]

C[N+]1(C)CCC(=C(c2ccccc2)c2ccccc2)CC1
inactive: efficacy [1] -9.5% | outcome [2] | outcome [3] | outcome [4] | outcome [5] | outcome [6]

CO/N=C(\C(=O)O)c1csc(NC(=O)CCl)n1
inactive: efficacy [1] 7.58% | outcome [2] | outcome [3] | outcome [4] | outcome [5] | outcome [6]

CCCOC(=O)Cc1ccc(OCC(=O)N(CC)CC)c(OC)c1
inactive: efficacy [1] -14.5% | outcome [2] | outcome [3] | outcome [4] | outcome [5] | outcome [6] | Potency [7]

CC(C)Cc1ccc(C(C)C(=O)OCc2ccccn2)cc1 (stereo not drawn)
inactive: efficacy [1] -17.6% | outcome [2] | outcome [3] | outcome [4] | outcome [5] | outcome [6]

CCCCNc1cc(C(=O)O)cc(S(N)(=O)=O)c1Oc1ccccc1
inactive: efficacy [1] -14.8% | outcome [2] | outcome [3] | outcome [4] | outcome [5] | outcome [6]

CCc1nnc(NS(=O)(=O)c2ccc(N)cc2)s1
inactive: efficacy [1] -8.59% | outcome [2] | outcome [3] | outcome [4] | outcome [5] | outcome [6]

Nc1ccc(N)cc1
inactive: efficacy [1] 15.4% | outcome [2] | outcome [3] | outcome [4] | outcome [5] | outcome [6] | Potency [7]

CC(C(=O)O)c1ccc2c(c1)Cc1cccnc1O2 (stereo not drawn)
inactive: efficacy [1] -16.5% | outcome [2] | outcome [3] | outcome [4] | outcome [5] | outcome [6]

C/C=C/C(=O)N(CC)c1ccccc1C
inactive: efficacy [1] 23.4% | outcome [2] | outcome [3] | outcome [4] | outcome [5] | outcome [6]
